Results: PubChem BioAssay (Tox21)
Values without a mark were called inactive. Records with an inconclusive call do not appear. Where a call stands in place of a potency, no number is given. Activity calls are given as the source filed them. Unless noted, the call rests on the fitted dose curve; in most records, active means well fitted curve in the direction sought with a large enough effect in the repeat runs; inconclusive means weak or mixed curves; inactive means no such curve, though single readings can be large; an effect the other way counts as inactive or inconclusive.

Tests used:
[1] = qHTS assay to test for compound auto fluorescence at 460 nm (blue) in HEK293 cell free culture (AID 720681)
Summary of the method: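 Test compounds were pinned into cell-free culture medium (DMEM with 10% FBS) and fluorescence was read directly at Ex/Em 405/460 nm. Signals were expressed as fluorescence equivalents of triamterene, with DMSO vehicle as control.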

[2] = qHTS assay to test for compound auto fluorescence at 535 nm (green) in HEK293 cell free culture (AID 720682)
Summary of the method: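 Green-label autofluorescence (485 nm excitation, 535 nm emission) measured on compound added to cell-free culture medium (DMEM, 10% FBS). Output is expressed relative to fluorescein.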

[3] = qHTS assay to test for compound auto fluorescence at 590 nm (red) in HEK293 cell free culture (AID 720683)
Summary of the method: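 Tox21 10K library compounds were pinned into cell-free DMEM with 10% FBS and fluorescence was read at excitation 540 nm. Activity is expressed as Rose Bengal sodium equivalency.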

[4] = qHTS assay to test for compound auto fluorescence at 590 nm (red) in HepG2 cell free culture (AID 720684)
Summary of the method: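 Ex 540 / Em 590 nm read of compound in cell-free MEM (10% FBS). Rose Bengal sodium reference.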

[5] = qHTS assay to test for compound auto fluorescence at 460 nm (blue) in HepG2 cell free culture (AID 720685)
Summary of the method: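 Cell-free plates of MEM plus 10% FBS received 23 nL compound or DMSO vehicle; blue-channel (405/460 nm) intensity scored against triamterene as reference fluorophore.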

[6] = qHTS assay to test for compound auto fluorescence at 535 nm (green) in HepG2 cell free culture (AID 720686)
[7] = qHTS assay to test for compound auto fluorescence at 460 nm (blue) in HepG2 cells (AID 720687)
Summary of the method: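 Cells (2,000/well in MEM with 10% FBS) attached overnight at 37 C, then were exposed to compound or DMSO for 1 hr at 37 C, 5% CO2. Fluorescence read at Ex/Em 405/460 nm, expressed as triamterene-equivalent signal.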

[8] = qHTS assay to identify small molecule antagonists of the glucocorticoid receptor (GR) signaling pathway - cell viability counter screen (AID 720693); further: nearly all actives have a fitted effect of over 55% in size
[9] = qHTS assay for identifying genotoxic compounds that show differential cytotoxicity against isogenic chicken DT40 cell lines with known DNA damage response pathways - wild type cell line (AID 743012); further: nearly all actives have a fitted effect of over 60% in size; further: potency means the concentration at half of the fitted maximal effect
Summary of the method: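 Viability by ATP luminescence (CellTiter-Glo, 30 min RT) after 40 h compound treatment at 37 C/5% CO2, using 300 parental DNA repair-proficient DT40 cells per well.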

[10] = qHTS assay for identifying genotoxic compounds that show differential cytotoxicity against isogenic chicken DT40 cell lines with known DNA damage response pathways - Rev3 mutant cell line (AID 743014); further: nearly all actives have a fitted effect of over 55% in size; further: potency means the concentration at half of the fitted maximal effect
[11] = qHTS assay for identifying genotoxic compounds that show differential cytotoxicity against isogenic chicken DT40 cell lines with known DNA damage response pathways - Rad54/Ku70 mutant cell line (AID 743015); further: nearly all actives have a fitted effect of over 60% in size; further: potency means the concentration at half of the fitted maximal effect
[12] = qHTS assay to identify small molecule antagonists of the androgen receptor (AR) signaling pathway - cell viability counter screen (AID 743033; further: nearly all actives have a fitted effect of over 45% in size)
[13] = qHTS assay to identify small molecule antagonists of the androgen receptor (AR) signaling pathway using the MDA cell line - cell viability counter screen (AID 743041; further: nearly all actives have a fitted effect of over 45% in size)
Summary of the method: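 In this qHTS counter assay, fluorescence intensity after CellTiter-Fluor addition indicated viability of MDA-kb2 AR-luc cells given compounds and R1881 for 16 h at 37C.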

[14] = qHTS assay to identify small molecule antagonists of the thyroid receptor (TR) signaling pathway - cell viability counter screen (AID 743064); further: nearly all actives have a fitted effect of over 50% in size
Summary of the method: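 GH3.TRE-Luc rat pituitary cells dosed after 4 hr plating, co-stimulated with T3 at 1 nM final, incubated 23.5 h at 37 C. Viability measured in the same wells by CellTiter-Fluor fluorescence after 30 min further at 37 C.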

[15] = molecular target: Glucocorticoid receptor (Homo sapiens) (UniProt P04150); test: qHTS assay to identify small molecule agonists of the glucocorticoid receptor (GR) signaling pathway (AID 720691; active means well fitted activation curve with a large enough effect in the signal ratio in the repeat runs, not every such curve was filed as active; the % refers to the signal ratio)
Summary of the method: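 Agonist-mode qHTS in HeLa cells stably expressing a glucocorticoid-response-element beta-lactamase reporter. Fluorescence intensity read with FRET substrate (2 h, room temperature) after 18 h compound treatment at 37 C.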

[16] = molecular target: Glucocorticoid receptor (Homo sapiens) (UniProt P04150); test: qHTS assay to identify small molecule antagonists of the glucocorticoid receptor (GR) signaling pathway (AID 720692; active means well fitted inhibition curve with a large enough effect in the signal ratio in the repeat runs, not every such curve was filed as active; the % refers to the signal ratio)
Summary of the method: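 Inhibition of dexamethasone-driven (5 nM final) beta-lactamase expression was measured in GRE-reporter HeLa cells over 18 h at 37C. Fluorescence was read after 2 h with the B/G FRET substrate at room temperature.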

[17] = molecular target: Androgen receptor (Homo sapiens) (UniProt P10275); test: qHTS assay to identify small molecule agonists of the androgen receptor (AR) signaling pathway using the MDA cell line (AID 743040; further: nearly all actives have a fitted effect of over 20% in size)
Summary of the method: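 Cell-based luciferase reporter: MDA-kb2, MMTV promoter (AR + GR response elements). 16 h compound exposure at 37C; ONE-Glo, 30 min RT, luminescence.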

[18] = molecular target: Androgen receptor (Homo sapiens) (UniProt P10275); test: qHTS assay to identify small molecule antagonists of the androgen receptor (AR) signaling pathway using the MDA cell line (AID 743042; further: nearly all actives have a fitted effect of over 55% in size)
Summary of the method: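 MDA-kb2 cells (human breast carcinoma, stably carrying an MMTV-luciferase reporter responsive to AR and GR) were plated at 3,000 cells/well and preincubated 5 hr at 37C, then given compound plus R1881 agonist for 16 h. ONE-Glo luminescence was read.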

Sequence of Glucocorticoid receptor (Homo sapiens) (P04150 whole entry, looked up): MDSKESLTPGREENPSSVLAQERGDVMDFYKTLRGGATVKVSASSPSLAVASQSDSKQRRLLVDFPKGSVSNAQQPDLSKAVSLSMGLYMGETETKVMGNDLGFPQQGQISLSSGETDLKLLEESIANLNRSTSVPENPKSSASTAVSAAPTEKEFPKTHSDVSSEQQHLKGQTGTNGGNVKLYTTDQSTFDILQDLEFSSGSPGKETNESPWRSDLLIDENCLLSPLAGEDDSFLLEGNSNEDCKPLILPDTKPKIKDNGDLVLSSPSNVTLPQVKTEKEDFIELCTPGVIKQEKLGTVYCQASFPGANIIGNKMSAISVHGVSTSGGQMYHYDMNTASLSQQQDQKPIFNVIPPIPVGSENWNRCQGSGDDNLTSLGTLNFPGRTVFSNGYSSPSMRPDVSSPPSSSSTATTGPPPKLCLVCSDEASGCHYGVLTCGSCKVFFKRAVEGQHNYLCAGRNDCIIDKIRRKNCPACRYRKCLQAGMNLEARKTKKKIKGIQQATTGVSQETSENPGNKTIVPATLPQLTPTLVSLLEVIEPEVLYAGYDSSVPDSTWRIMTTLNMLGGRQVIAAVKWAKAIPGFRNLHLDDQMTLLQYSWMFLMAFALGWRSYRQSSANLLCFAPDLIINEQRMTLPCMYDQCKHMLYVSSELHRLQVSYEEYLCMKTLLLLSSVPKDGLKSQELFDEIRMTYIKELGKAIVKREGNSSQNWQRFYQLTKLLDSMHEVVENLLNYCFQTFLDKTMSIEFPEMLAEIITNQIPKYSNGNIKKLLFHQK
Sequence of Androgen receptor (Homo sapiens) (P10275 whole entry, looked up): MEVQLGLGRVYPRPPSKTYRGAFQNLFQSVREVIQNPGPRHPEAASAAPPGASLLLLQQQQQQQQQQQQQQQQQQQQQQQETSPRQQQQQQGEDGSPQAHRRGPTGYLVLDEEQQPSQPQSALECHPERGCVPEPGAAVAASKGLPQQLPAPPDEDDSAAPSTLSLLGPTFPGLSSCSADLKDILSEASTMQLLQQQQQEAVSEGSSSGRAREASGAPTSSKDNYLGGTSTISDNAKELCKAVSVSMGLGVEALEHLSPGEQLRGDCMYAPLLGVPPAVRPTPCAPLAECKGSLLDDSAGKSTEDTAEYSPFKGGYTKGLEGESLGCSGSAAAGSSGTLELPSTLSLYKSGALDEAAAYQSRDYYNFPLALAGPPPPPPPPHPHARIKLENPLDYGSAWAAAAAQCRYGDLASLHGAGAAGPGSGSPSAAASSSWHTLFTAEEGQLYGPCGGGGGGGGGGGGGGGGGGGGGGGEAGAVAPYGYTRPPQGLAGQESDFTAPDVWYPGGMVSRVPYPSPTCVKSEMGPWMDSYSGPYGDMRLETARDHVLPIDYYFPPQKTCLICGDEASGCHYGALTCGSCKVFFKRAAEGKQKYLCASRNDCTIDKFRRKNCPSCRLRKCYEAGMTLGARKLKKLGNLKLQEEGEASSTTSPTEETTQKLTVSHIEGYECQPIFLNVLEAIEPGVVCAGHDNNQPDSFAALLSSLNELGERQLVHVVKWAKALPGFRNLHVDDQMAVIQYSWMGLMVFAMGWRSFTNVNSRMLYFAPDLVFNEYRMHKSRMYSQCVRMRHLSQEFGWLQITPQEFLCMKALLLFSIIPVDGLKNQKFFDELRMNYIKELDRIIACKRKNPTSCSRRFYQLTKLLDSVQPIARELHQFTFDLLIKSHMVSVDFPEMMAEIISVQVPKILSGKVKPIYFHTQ

Compound	outcome [1]	outcome [2]	outcome [3]	outcome [4]	outcome [5]	outcome [6]	outcome [7]	outcome [8]	Potency [9]	Potency [10]	Potency [11]	outcome [12]	Potency [13]	Potency [14]	Potency [15]	Potency [16]	Potency [17]	outcome [18]
CCCCCCCCCCOc1cc2c(=O)c(C(=O)OCC)c[nH]c2cc1OCC	inactive	inactive	inactive	inactive	inactive	inactive	inactive	inactive	inactive	inactive	inactive	inactive	inactive	inactive	–	–	–	–
CCCn1cc[n+](C)c1C	inactive	inactive	–	inactive	inactive	inactive	inactive	inactive	inactive	inactive	inactive	inactive	–	inactive	–	–	–	–
c1ccc(Cc2ccccc2)cc1	–	inactive	inactive	inactive	inactive	inactive	inactive	inactive	inactive	inactive	inactive	–	inactive	inactive	inactive	inactive	–	–
Nc1ccn([C@@H]2O[C@H](CO)[C@@H](O)C2(F)F)c(=O)n1	–	inactive	inactive	inactive	inactive	inactive	inactive	inactive	15 nM (active)	18.8 nM (active)	18.8 nM (active)	inactive	inactive	–	–	–	–	–
COC(=O)Nc1ccc(Cl)c(Cl)c1	inactive	inactive	inactive	inactive	inactive	inactive	inactive	inactive	inactive	inactive	inactive	inactive	inactive	–	inactive	–	inactive	inactive
